# PubChem BioAssay
# Activity calls are given as the source filed them.
# Columns and labels:
# [1] = system: Plasmodium falciparum Sir2 (PF13_0152, Sir2A); test: Plasmodium falciparum Sir2A binding compounds – biochemical, small-molecule microarray, 635 nm fluorescence, primary screen (AID 1098); details: fluorescence 635 nm, higher = more signal;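 further: score merges spot fluorescence intensity with its signal-to-noise ratio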
# [2] = probe aDKK1 binding to arrayed compounds – biochemical, biotinylated probe, 635/667 nm fluorescence, primary screen (AID 1099); details: small-molecule microarray, higher = more signal;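 further: score merges 667nm spot fluorescence with signal to noise across triplicate slides; reference of the scale not given here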
# [3] = probe aCHRDL2 binding to arrayed compounds – biochemical, biotinylated probe, 635/667 nm fluorescence, primary screen (AID 1100); details: small-molecule microarray, higher = more signal
# [4] = change in splice reporter luminescence, either direction, cell-based, HEK293, spliceosome inhibition project, primary screen (AID 1101); details: HEK293 splicing luciferase reporter, 24 h, higher = more signal, called active from +8 up or from −8 down;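 further: HEK293 cells carrying a splicing-competent luciferase reporter gene; test concentration not given here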
# [5] = biological target: Fibroblast growth factor 10 (Homo sapiens) (UniProt O15520); test: compounds binding fibroblast growth factor 10 – biochemical, small-molecule microarray, 635 nm fluorescence, primary screen (AID 1102); details: FGF10 binding, fluorescence 635 nm, higher = more signal
# [6] = system: glycogen synthase kinase-3 (GSK3A per assay name; protocol says GSK3B); test: compounds binding glycogen synthase kinase-3 – biochemical, small-molecule microarray, 635 nm fluorescence, GSK3A, primary screen (AID 1103); details: fluorescence 635 nm, higher = more signal; further: the record names both GSK3A and GSK3B
# [7] = biological target: Epidermal growth factor receptor (Homo sapiens) (UniProt P00533); test: compounds binding epidermal growth factor receptor – biochemical, small-molecule microarray, 635 nm fluorescence, primary screen (AID 1104); details: EGFR binding, higher = more signal;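 further: score merges 667 nm emission intensity with spot signal to noise over triplicate slides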
# [8] = biological target: Follistatin-related protein 3 (Homo sapiens) (UniProt O95633); test: compounds binding follistatin-related protein 3 – biochemical, small-molecule microarray, 635 nm fluorescence, primary screen (AID 1105); details: FSTL3 binding, higher = more signal;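 further: score merges emission near 667 nm and signal to noise per printed spot across three slides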
# [9] = biological target: Dickkopf-related protein 1 (Homo sapiens) (UniProt O94907); test: small molecules binding DKK1 protein – biochemical, small-molecule microarray, 635 nm fluorescence scan, primary screen (AID 1106); details: higher = more signal;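 further: score merges emission near 667 nm with signal to noise over three replicate slides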
# [10] = system: Inhibin beta A chain (activin A); test: small molecules binding activin A – biochemical, small-molecule microarray, 635 nm fluorescence scan, primary screen (AID 1107); details: INHBA, higher = more signal;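 further: mouse activin A protein probed at 4.33 µg/mL on printed slides; score merges bound-protein fluorescence near 667 nm with spot signal-to-noise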
# Fibroblast growth factor 10 (Homo sapiens), sequence (O15520 whole entry, looked up): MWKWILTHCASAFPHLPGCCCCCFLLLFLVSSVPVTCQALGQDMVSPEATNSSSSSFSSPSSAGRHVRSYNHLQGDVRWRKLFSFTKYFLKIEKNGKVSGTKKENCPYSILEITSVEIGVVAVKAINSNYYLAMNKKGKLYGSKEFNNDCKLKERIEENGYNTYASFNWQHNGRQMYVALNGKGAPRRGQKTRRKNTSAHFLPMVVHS
# Follistatin-related protein 3 (Homo sapiens), sequence (O95633 whole entry, looked up): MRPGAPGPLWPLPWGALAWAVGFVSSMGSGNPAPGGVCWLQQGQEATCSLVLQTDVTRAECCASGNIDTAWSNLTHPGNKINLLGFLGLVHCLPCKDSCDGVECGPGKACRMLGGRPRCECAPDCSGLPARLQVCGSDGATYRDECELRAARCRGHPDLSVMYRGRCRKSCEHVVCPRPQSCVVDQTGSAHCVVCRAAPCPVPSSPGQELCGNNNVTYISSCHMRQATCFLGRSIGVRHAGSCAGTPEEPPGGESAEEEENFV
# Epidermal growth factor receptor (Homo sapiens), sequence (P00533 whole entry, looked up): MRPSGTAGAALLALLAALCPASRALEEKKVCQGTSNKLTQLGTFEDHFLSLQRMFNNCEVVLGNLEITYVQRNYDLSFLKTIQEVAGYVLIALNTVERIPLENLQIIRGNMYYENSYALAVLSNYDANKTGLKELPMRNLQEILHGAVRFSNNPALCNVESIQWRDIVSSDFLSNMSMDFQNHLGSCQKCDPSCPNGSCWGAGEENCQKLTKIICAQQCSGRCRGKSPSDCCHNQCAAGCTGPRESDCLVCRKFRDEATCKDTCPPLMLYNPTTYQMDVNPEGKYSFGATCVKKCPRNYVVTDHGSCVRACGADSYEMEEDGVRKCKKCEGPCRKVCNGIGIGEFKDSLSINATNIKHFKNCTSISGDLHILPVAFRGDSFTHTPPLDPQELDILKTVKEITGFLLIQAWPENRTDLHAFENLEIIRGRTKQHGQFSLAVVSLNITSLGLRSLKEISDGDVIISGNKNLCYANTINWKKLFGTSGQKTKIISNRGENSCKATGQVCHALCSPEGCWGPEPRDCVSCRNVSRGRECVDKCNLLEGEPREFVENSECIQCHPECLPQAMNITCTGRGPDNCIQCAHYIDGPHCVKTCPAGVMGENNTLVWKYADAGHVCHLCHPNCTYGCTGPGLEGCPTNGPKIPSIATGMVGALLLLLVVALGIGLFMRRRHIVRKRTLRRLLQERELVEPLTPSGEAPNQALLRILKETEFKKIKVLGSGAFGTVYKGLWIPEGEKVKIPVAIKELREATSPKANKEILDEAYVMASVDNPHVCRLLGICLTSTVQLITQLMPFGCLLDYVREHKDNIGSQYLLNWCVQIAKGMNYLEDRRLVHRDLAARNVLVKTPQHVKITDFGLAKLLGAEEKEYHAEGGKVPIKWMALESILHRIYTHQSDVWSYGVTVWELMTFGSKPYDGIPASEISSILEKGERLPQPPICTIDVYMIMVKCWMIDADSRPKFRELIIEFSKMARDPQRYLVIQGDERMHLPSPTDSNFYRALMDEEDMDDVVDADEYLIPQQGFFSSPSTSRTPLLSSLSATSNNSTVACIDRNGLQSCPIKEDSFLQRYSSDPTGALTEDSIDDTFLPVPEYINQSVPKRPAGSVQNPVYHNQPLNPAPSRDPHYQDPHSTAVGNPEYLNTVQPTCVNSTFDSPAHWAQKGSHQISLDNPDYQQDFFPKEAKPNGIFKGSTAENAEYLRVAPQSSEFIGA
# Dickkopf-related protein 1 (Homo sapiens), sequence (O94907 whole entry, looked up): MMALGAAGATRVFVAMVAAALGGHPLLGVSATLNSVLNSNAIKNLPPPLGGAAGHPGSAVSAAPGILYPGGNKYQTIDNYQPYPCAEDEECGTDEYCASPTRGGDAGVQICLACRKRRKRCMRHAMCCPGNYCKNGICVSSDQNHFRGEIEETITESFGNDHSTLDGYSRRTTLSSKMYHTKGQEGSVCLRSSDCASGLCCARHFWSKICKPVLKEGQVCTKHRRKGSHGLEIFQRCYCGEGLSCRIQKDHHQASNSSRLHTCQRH
compound,measurement,setting,value
CCOC(=O)C1=C[C@@H](c2ccccc2)N(S(=O)(=O)c2ccc(C)cc2)[C@H]1c1cccc(Cl)c1,composite z-score,[1],0.937
same,composite z-score,[2],1.09
same,composite z-score,[3],1.17
same,z-score,[4],-0.355 (inactive)
same,composite z-score,[5],0.839
same,composite z-score,[6],1.27
same,composite z-score,[7],0.448
same,composite z-score,[8],1.17
same,composite z-score,[9],-0.0943
same,composite z-score,[10],-0.249
COCCOC(=O)N1C(=O)[C@@]2(c3cc(C#CC4(O)CCCCCC4)ccc31)[C@H](C(N)=O)[C@H]1C(=O)O[C@H](c3ccccc3)[C@H](c3ccccc3)N1[C@@H]2c1ccc(O)cc1,composite z-score,[1],1.16
same,composite z-score,[2],-0.116
same,composite z-score,[3],-0.0074
same,z-score,[4],-0.538 (inactive)
same,composite z-score,[5],1.09
same,composite z-score,[6],1.01
same,composite z-score,[7],0.406
same,composite z-score,[8],1.28
same,composite z-score,[9],0.489
same,composite z-score,[10],0.496
C=CCOC(=O)[C@@H]1[C@H]2C(=O)O[C@H](c3ccccc3)[C@H](c3ccccc3)N2[C@H](c2ccc(OCCOC(=O)[C@H]3C[C@H]4C(=O)N[C@@H](CCCCNC(C)=O)C(=O)N4[C@H]3c3cccc(OCCO)c3)cc2)[C@@]12C(=O)Nc1ccc(I)cc12,composite z-score,[1],1.52
same,composite z-score,[2],0.453
same,composite z-score,[3],0.182
same,z-score,[4],0.357 (inactive)
same,composite z-score,[5],0.909
same,composite z-score,[6],1.32
same,composite z-score,[7],0.771
same,composite z-score,[8],1.23
same,composite z-score,[9],1.45
same,composite z-score,[10],0.124
C=C(CCCC)/C(=C/C[C@@H](OC(=O)c1ccncc1)c1cccc(OCCO)c1)c1cnc2ccccc2c1,composite z-score,[1],0.148
same,composite z-score,[2],0.11
same,composite z-score,[3],0.563
same,z-score,[4],-0.562 (inactive)
same,composite z-score,[5],1.52
same,composite z-score,[6],0.667
same,composite z-score,[7],1.27
same,composite z-score,[8],1.56
same,composite z-score,[9],0.895
same,composite z-score,[10],1.67
CCCN1C(=O)[C@]2(Cc3ccccc3)N=C(c3ccc(OCCCO)cc3)O[C@@H]2c2ccccc21,composite z-score,[1],1.25
same,composite z-score,[2],0.206
same,composite z-score,[3],0.41
same,z-score,[4],-1.41 (inactive)
same,composite z-score,[5],1.24
same,composite z-score,[6],1.32
same,composite z-score,[7],0.642
same,composite z-score,[8],0.928
same,composite z-score,[9],0.223
same,composite z-score,[10],0.808
[N-]=[N+]=NCc1ccccc1C[C@]1(C(=O)NCC(O)CO)N=C(c2ccc(OCCCO)cc2)O[C@H]1c1ccccc1CN=[N+]=[N-] (stereo not given in full),composite z-score,[1],0.425
same,composite z-score,[2],0.384
same,composite z-score,[3],0.953
same,z-score,[4],-0.47 (inactive)
same,composite z-score,[5],1.08
same,composite z-score,[6],1.15
same,composite z-score,[7],-0.154
same,composite z-score,[8],-0.392
same,composite z-score,[9],-0.749
same,composite z-score,[10],0.387
COC(=O)[C@@]1(Cc2ccc(F)cc2)[C@H]2c3cc(C(=O)N4CCCC4)n(CCc4c[nH]c5ccc(OC)cc45)c3C[C@H]2CN1C(=O)c1ccccc1,composite z-score,[1],1.03
same,composite z-score,[2],1.6
same,composite z-score,[3],1.01
same,z-score,[4],-3.28 (inactive)
same,composite z-score,[5],1.53
same,composite z-score,[6],1.18
same,composite z-score,[7],0.763
same,composite z-score,[8],0.735
same,composite z-score,[9],0.0605
same,composite z-score,[10],1.06
Cc1ccc(S[C@]2(C(=O)NC(C)C)CC(=O)N(C3Cc4ccccc4C3)[C@@H]2c2ccc(CO)cc2I)cc1,composite z-score,[1],0.944
same,composite z-score,[2],-0.253
same,composite z-score,[3],-0.398
same,z-score,[4],-1.44 (inactive)
same,composite z-score,[5],-0.651
same,composite z-score,[6],0.1
same,composite z-score,[7],-0.922
same,composite z-score,[8],-1.13
same,composite z-score,[9],-1.18
same,composite z-score,[10],-0.696
[N-]=[N+]=NCc1ccccc1[C@H]1OC(c2ccc(OCCCO)cc2)=N[C@@]1(CCS(=O)(=O)c1ccccc1)C(N)=O,composite z-score,[1],1.37
same,composite z-score,[2],0.605
same,composite z-score,[3],1.07
same,z-score,[4],-0.503 (inactive)
same,composite z-score,[5],1.5
same,composite z-score,[6],1.1
same,composite z-score,[7],-0.216
same,composite z-score,[8],0.441
same,composite z-score,[9],-0.0333
same,composite z-score,[10],1.29
CCCC[C@@H]1C[C@H]1[C@@H](NC(=O)c1ccccc1)c1ccc(Cl)cc1,composite z-score,[1],-1.24
same,composite z-score,[2],0.15
same,composite z-score,[3],1.01
same,z-score,[4],-1.93 (inactive)
same,composite z-score,[5],-1.38
same,composite z-score,[6],-1.78
same,composite z-score,[7],-1.77
same,composite z-score,[8],-2.35
same,composite z-score,[9],-1.36
same,composite z-score,[10],0.39
CCOC(=O)[C@H]1C/C=C/C[C@H](C(=O)OCC)C(=O)O[C@H]2[C@@H](OC)O[C@H](CO)[C@@H](OC(=O)CCc3ccccc3)[C@@H]2OC1=O,composite z-score,[1],0.254
same,composite z-score,[2],-0.41
same,composite z-score,[3],0.128
same,z-score,[4],-0.389 (inactive)
same,composite z-score,[5],-0.785
same,composite z-score,[6],-1.46
same,composite z-score,[7],-0.741
same,composite z-score,[8],-1.53
same,composite z-score,[9],-0.315
same,composite z-score,[10],0.334
CO[C@H]1O[C@H](CO)[C@@H](OC(=O)Nc2ccc(C(F)(F)F)cc2)[C@H](OC(=O)Nc2ccc3c(c2)OCO3)[C@H]1OC(=O)Nc1ccc2c(c1)OCO2,composite z-score,[1],1.5
same,composite z-score,[2],0.517
same,composite z-score,[3],0.63
same,z-score,[4],-0.412 (inactive)
same,composite z-score,[5],0.844
same,composite z-score,[6],1.28
same,composite z-score,[7],-0.279
same,composite z-score,[8],0.871
same,composite z-score,[9],0.214
same,composite z-score,[10],0.483
NC(=O)NCC#Cc1ccc2c(c1)[C@]1(C(=O)N2)[C@H](C(=O)Nc2nc3ccccc3s2)[C@H]2C(=O)O[C@H](c3ccccc3)[C@H](c3ccccc3)N2[C@@H]1c1ccc(O)cc1,composite z-score,[1],0.726
same,composite z-score,[2],0.636
same,composite z-score,[3],0.212
same,z-score,[4],0.232 (inactive)
same,composite z-score,[5],1
same,composite z-score,[6],0.163
same,composite z-score,[7],0.278
same,composite z-score,[8],0.53
same,composite z-score,[9],0.246
same,composite z-score,[10],0.744
COc1ccc([Si](C)(C)[C@H]2[C@H](CCn3cc([C@H](O)c4ccccc4)nn3)O[C@@]3(C(=O)N(Cc4ccc(N5CCC5=O)cc4)c4ccccc43)[C@@H]2C)cc1,composite z-score,[1],0.995
same,composite z-score,[2],-0.185
same,composite z-score,[3],-0.403
same,z-score,[4],0.0121 (inactive)
same,composite z-score,[5],0.865
same,composite z-score,[6],0.365
same,composite z-score,[7],0.631
same,composite z-score,[8],0.855
same,composite z-score,[9],0.527
same,composite z-score,[10],0.862
